The assay has as its system tubulin (bovine brain). The assay is described as follows: tubulin polymerization end-point dOD, fold change relative to DMSO vehicle; higher = more polymerization (stabilization). Conditions: 50 µM; 60 min; 37 °C. The method in brief: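 Using the Cytoskeleton HTS-Tubulin polymerization kit, 4 mg/ml bovine brain tubulin in G-PEM buffer (PIPES pH 6.9, MgCl2, EGTA, GTP) was combined on ice in 384-well plates with compound at a final 50 μM in 0.5% DMSO. After warming to 37°C in a Tecan reader, the plates were read at 340 nm once a minute for 1 hour. Values give the end-point change in optical density as percent fold change over DMSO vehicle, normalized per run with the means and standard deviations of DMSO and reference-control wells.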
Consider `CC(=O)c1c(C)oc2c1cc(NS(=O)(=O)c1ccc(C)cc1)c1ccccc12`, for which the “tubulin polymerization end-point dOD” value was -58.9%.

Consider `COc1ccc(/C=N/NC(=O)c2cccc(F)c2)cc1I`, for which the “tubulin polymerization end-point dOD” value was 10.5%.

As to `COc1cccc(N2CCN(C(=O)c3cn(-c4ccccc4)nc3-c3cccnc3)CC2)c1`, the “tubulin polymerization end-point dOD” value was -111%.

Consider `Cc1cnc(C(=O)Nc2ncc(Cc3ccc(C#N)cc3)s2)cn1`, for which the “tubulin polymerization end-point dOD” value is -30.4%.

As for `O=C(Nc1ccc(N2CCCC2)cc1)C1COc2ccc(Cl)cc2C1` (centres undefined), the “tubulin polymerization end-point dOD” value worked out at 19.2%.

For the compound `COc1cc(C(=O)Nc2ccc3c(c2)CCN3C(C)=O)cc2c1OCCO2`, the “tubulin polymerization end-point dOD” value is -17%.

Turning to `COc1cc(CNc2ccc(Br)cc2)cc(OC)c1OC`, the “tubulin polymerization end-point dOD” value is -37.3%.

As for `O=C(Nc1ccc2c(c1)OCCO2)C(=O)Nc1cccc2ncccc12`, the “tubulin polymerization end-point dOD” value is -9.86%.

In the case of `CCc1cc2cc(OC)ccc2nc1SCC(=O)Nc1cc(C)ccc1OC`, the “tubulin polymerization end-point dOD” value was -2.45%.

Take `COc1ccc2nc(SCC(=O)Nc3ccccc3Br)c(C#N)cc2c1`: the “tubulin polymerization end-point dOD” value was determined as 14.8%.

As to `COc1ccc2nc(SCC(=O)Nc3ccccc3OC)c(C#N)cc2c1`, the “tubulin polymerization end-point dOD” value was -9.01%.

With `O=C(Nc1ncc(Cc2ccccc2Br)s1)c1cnccn1`, the “tubulin polymerization end-point dOD” value was 6.47%.

On to `CCc1cc2cc3c(cc2nc1SCC(=O)NCCc1ccccc1)OCO3`, for which the “tubulin polymerization end-point dOD” value came out at 387%.

As to `CCOc1ccc2nc(SCC(=O)Nc3ccccc3CC)c(C#N)cc2c1`, the “tubulin polymerization end-point dOD” value was -22.2%.

On to `O=C(Nc1ccc(N2CCc3sccc3C2)nc1)c1ccccc1F`, for which the “tubulin polymerization end-point dOD” value was -40.4%.

In the case of `Cc1cc2cc3c(cc2nc1SCC(=O)Nc1c(C)cccc1C)OCO3`, the “tubulin polymerization end-point dOD” value came out at 145%.

Take `COc1ccccc1NC(=O)CSc1nnc(-c2cc(OC)c(OC)c(OC)c2)n1C`: the “tubulin polymerization end-point dOD” value is -33.1%.

Take `Cc1ccc2[nH]c(=O)c(CN(CC3COCCO3)C(=O)Nc3ccccc3Cl)cc2c1` (centres undefined): the “tubulin polymerization end-point dOD” value came out at 23.1%.

For the compound `Cc1cc(C(=O)Nc2nc3cc4c(cc3s2)OCCO4)c2c(C)nn(C)c2n1`, the “tubulin polymerization end-point dOD” value stood at 28.4%.

For `COc1ccc2nc(/C=C/c3cccnc3)sc2c1`, the “tubulin polymerization end-point dOD” value was -29.9%.

In the case of `CC(=O)c1c(C)oc2c1cc(NS(=O)(=O)c1ccc(Cl)cc1)c1ccccc12`, the “tubulin polymerization end-point dOD” value came out at 2.59%.

With `Cc1ccc2nc(-c3ccc(I)cc3)cn2c1`, the “tubulin polymerization end-point dOD” value is 101%.

Regarding `O=C(c1cccnc1N1CCCC1)N1CC=C(c2c[nH]c3ccccc23)CC1`, the “tubulin polymerization end-point dOD” value was -49.4%.

Take `Oc1ccccc1-c1nc2cnccn2c1NCc1ccc2c(c1)OCO2`: the “tubulin polymerization end-point dOD” value is -6.54%.

With `Cc1cc2cc3c(cc2nc1SCC(=O)NCCc1ccccc1)OCCO3`, the “tubulin polymerization end-point dOD” value worked out at 130%.

On to `CCc1ccccc1NC(=S)N(CCCO)Cc1cc2cc(C)cc(C)c2[nH]c1=O`, for which the “tubulin polymerization end-point dOD” value is -51.6%.

With `Cc1cc2nc(-c3ccc(SCC#N)nc3)[nH]c2cc1C`, the “tubulin polymerization end-point dOD” value was 51.8%.

In the case of `Cc1ccc(C(=O)CSc2nc3c(C)cccc3cc2C#N)cc1`, the “tubulin polymerization end-point dOD” value is -15.2%.

Regarding `O=C1CCCN1Cc1ccc(-c2ccccc2CNc2ncccn2)cc1`, the “tubulin polymerization end-point dOD” value was -32.9%.

Source of the values: the supplement of paper PMC4380459.
